Hit rate of the full screen: of about 310,000 compounds, about 14,000 (4.5%) showed an effect of 50% or more. The effect is printed as a negative number. This is one part of a sample in which strong results are shown more often than they occur.
Target: human ether-à-go-go-related gene (hERG) potassium channel (human, UniProt Q12809)
Experiment: primary screen, population patch clamp on CHO cells stably expressing hERG; higher = less effect of the substance
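Also: peak tail current of the secondary pulse compared with the same well before compound.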

human ether-à-go-go-related gene (hERG) potassium channel, sequence (Q12809 whole entry, looked up): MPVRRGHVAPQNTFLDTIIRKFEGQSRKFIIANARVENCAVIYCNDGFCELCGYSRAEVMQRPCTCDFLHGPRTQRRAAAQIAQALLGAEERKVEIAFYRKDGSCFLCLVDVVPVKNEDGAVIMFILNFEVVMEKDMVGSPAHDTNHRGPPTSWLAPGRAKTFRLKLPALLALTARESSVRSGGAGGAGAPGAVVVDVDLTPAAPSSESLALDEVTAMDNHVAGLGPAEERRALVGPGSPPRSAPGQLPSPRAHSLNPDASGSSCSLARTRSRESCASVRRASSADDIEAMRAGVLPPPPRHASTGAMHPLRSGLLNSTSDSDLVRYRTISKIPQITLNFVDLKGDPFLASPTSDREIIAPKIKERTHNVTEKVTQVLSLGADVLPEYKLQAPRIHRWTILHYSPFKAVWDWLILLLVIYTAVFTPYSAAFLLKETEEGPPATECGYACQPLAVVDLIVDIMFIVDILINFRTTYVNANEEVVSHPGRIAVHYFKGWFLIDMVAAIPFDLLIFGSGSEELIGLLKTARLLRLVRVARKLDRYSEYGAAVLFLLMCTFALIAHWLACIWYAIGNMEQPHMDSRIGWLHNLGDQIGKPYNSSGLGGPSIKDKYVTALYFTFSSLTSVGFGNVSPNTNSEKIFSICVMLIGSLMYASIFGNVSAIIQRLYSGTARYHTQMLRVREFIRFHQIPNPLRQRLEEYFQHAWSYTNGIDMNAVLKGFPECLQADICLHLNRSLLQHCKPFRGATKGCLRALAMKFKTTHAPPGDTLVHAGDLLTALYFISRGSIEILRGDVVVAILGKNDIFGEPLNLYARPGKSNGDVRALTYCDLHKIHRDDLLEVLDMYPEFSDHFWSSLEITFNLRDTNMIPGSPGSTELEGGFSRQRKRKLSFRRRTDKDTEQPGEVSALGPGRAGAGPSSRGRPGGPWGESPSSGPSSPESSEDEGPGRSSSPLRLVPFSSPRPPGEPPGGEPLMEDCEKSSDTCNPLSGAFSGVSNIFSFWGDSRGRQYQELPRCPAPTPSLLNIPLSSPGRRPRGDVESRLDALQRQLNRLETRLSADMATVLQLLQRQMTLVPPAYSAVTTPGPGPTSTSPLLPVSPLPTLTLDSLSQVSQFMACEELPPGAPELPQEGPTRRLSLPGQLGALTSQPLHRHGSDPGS

SMILES | hERG current change (%, negative = inhibition) at 10uM [%]
CCN(CC)CCN(C(=O)c1ccc(N2C(=O)CCC2=O)cc1)c1nc2cc3c(cc2s1)OCO3.Cl | -44.6
CCc1ccc2nc(N(CCCN(C)C)C(=O)c3ccc(C(=O)c4ccccc4)cc3)sc2c1.Cl | -12.5
CCOc1ccc(NCc2nnc(SCC(=O)Nc3cc(C)on3)n2-c2ccc(OC)cc2)cc1 | -4.02
Cc1nc(SCC(=O)O)c(C#N)c2c1CCCC2 | -10.9
CC(=O)Oc1ccc(C(=O)Nc2cccc3c2CCCC3)cc1 | 10.4
Oc1ccccc1CN1CCCC(N2CCN(c3cccc(C(F)(F)F)c3)CC2)C1 (centres unmarked) | -61.9
CCc1nnc(NC(=O)Cc2ccc(Br)cc2)s1 | 12.4
Cc1ccccc1NC(=O)CSc1nnc2ccc(-c3ccncc3)nn12 | -69.5
O=C(NCc1ccccc1)Nc1cccn(Cc2ccccc2)c1=O | 10.4
O=C(COCc1cc(-c2ccc3c(c2)OCO3)on1)Nc1cccnc1 | 10
COc1cccc(N2CCN(Cc3nc(N)nc(Nc4ccccc4)n3)CC2)c1 | -68
O=C(/C=C/c1ccccc1)Nc1ccc(NC(=O)c2cccs2)cc1 | 6.8
O=C(COC(=O)[C@@H]1CCCN1S(=O)(=O)c1ccccc1F)Nc1ccc(OC(F)F)cc1 | -61.7
CCOc1ccc2ncc(S(=O)(=O)c3ccccc3)c(N3CCC4(CC3)OCCO4)c2c1 | -42.4
CCOC(=O)Cc1csc(NC(=O)c2ccc3c(c2)OCO3)n1 | -22.8
O=C(C1CCC(=O)N(C2CCCCCC2)C1)N1CCN(c2ccccc2Cl)CC1 (centres unmarked) | -42.9
C=CCn1c(SCC(=O)NC2CCCC2)nc2sc(C)cc2c1=O | -5.84
O=S(N1CCc2ccccc21)C12CC3CC(CC(C3)C1)C2 (centres unmarked) | -6.09
CCN(CC)CCCNC(=O)c1sc2nc(-c3ccc(F)cc3)cn2c1C | -71.1
Cn1nnnc1SCC(=O)Nc1ccccc1C(=O)NC1CC1 | 7.04
Cc1cccc(NC(=O)C(C)n2cc([N+](=O)[O-])cn2)n1 (centres unmarked) | -7.48
O=C1CC2(CCN(C(=O)c3cccc([N+](=O)[O-])c3)CC2)Oc2ccccc21 | -75.7
O=c1c2c(ncn2C2CCCC2)n(Cc2ccccc2)c(=O)n1CCOc1ccccc1 | -8.64
CC1CN(C(=O)CCC(=O)NCCCN2CCN(Cc3ccccc3)CC2)c2cc(Cl)ccc2O1 (centres unmarked) | -76.1
CC(C)(C)CC(C)(C)NC(=O)c1ccc2snnc2c1 | -13.6

SMILES | hERG current change (%, negative = inhibition) at 10uM [%]
CC(=O)Oc1ccccc1/C=C/c1ccc2ccccc2[n+]1C.[I-] | 11.3
COc1ccc(Nc2nc(N)nc(CN3CCN(c4ccc(F)cc4)CC3)n2)cc1 | -69.5
O=C(Nc1cccc(Cl)c1)OCCOc1ccccc1 | 23
CCOC(=O)N1CCN(C(=O)CN(c2cccc(C(F)(F)F)c2)S(=O)(=O)c2ccccc2)CC1 | -43.6
COc1ccccc1-n1cnnc1SCC(=O)c1cc(C)n(Cc2cccs2)c1C | -27.8
CCOC(=O)C1CCCN(c2nc3ccccc3nc2C(C#N)C(=O)OCCOC)C1 (centres unmarked) | -66
COc1ccc(C(=O)Nc2ccc(N3CCOCC3)cc2)cc1OC | 1.36
COCC(=O)N1CCCC(C(=O)c2ccc(Oc3ccccc3)cc2)C1 (centres unmarked) | -34.1
CC1=C(C(N)=O)C(c2ccccc2F)n2nc(CCCO)nc2N1 (centres unmarked) | 20.3
CCN(CC)CCOC(=O)c1ccc(NC(=S)NC(=O)/C=C/c2ccco2)cc1 | -0.561
Cc1ccccc1N1CCN(CC(=O)NCc2ccc(Cl)cc2)CC1 | -27
O=C(CSc1nc(=O)n2ccccc2n1)NCc1ccc2c(c1)OCO2 | -37.8
O=C(CCN1CCN(S(=O)(=O)c2ccc(Br)cc2)CC1)Nc1ccccc1F | -31.2
COCCN(C(=O)CCCC(=O)Nc1ccccn1)C(C(=O)NC1CCCCC1)c1ccc(C)cc1 (centres unmarked) | -17.7
Cc1c(C(=O)N2CCCCC2)c(S(=O)(=O)Nc2ccc(F)cc2F)c(C)n1C | 21.9
COc1ccc(CCN(C(=O)c2cccc(F)c2)C2CC(=O)N(c3ccccc3)C2=O)cc1 (centres unmarked) | -38.5
Cc1ccc(NC(=O)Nc2cnccn2)cc1 | 5.11
CCc1cccc(CC)c1NC(=O)COC(=O)Cc1ccsc1 | 21.2
COc1ccccc1NC(=O)CSc1nnc(C)n1Cc1ccccc1 | -34.5
CCC(C)NC(=O)C(=O)NCc1ccccn1 (centres unmarked) | 14.6
CCOC(=O)c1c(-c2ccccc2)c2cc(OC)ccc2n1CCCN(C)C.Cl | -72.4
Cc1nc(N2CCN(C(=O)c3ccco3)CC2)c2oc3ccccc3c2n1.Cl | -54.8
O=C(CN1CCN(Cc2ccccc2)CC1)Nc1ccc(F)c(F)c1.O=C(O)C(=O)O | -57.1
CCOC(=O)C1(CCc2ccccc2)CCN(Cc2ccc(OC)cc2)CC1 | -77.5
COc1cc(-c2cc(-c3ccc(O)cc3)nc(N)c2C#N)ccc1O | 18.5

SMILES | hERG current change (%, negative = inhibition) at 10uM [%]
CNC(=O)c1cc2c(=O)n3cccc(C)c3nc2n(C(C)C)c1=N | -77.3
CC(NC(=O)COC(=O)CCNC(=O)c1ccco1)C12CC3CC(CC(C3)C1)C2 (centres unmarked) | 0.656
O=C(COC(=O)c1cc(-c2ccccc2)nc2ccccc12)NCC1CCCO1 (centres unmarked) | -22.4
O=C(NCc1ccco1)C1CCC(N2C(=O)c3ccccc3C2=O)CC1 (centres unmarked) | 1.59
O=[N+]([O-])c1ccc(CN2CCOCCOCCOCC2)cc1 | -59.1
Cc1ccc(C2=NCCn3c2c2ccc(C(F)(F)F)cc2[n+]3[O-])cc1 | -26.2
COc1ccccc1NC(=O)CN1CCN(CC(=O)Nc2ccccc2Cl)CC1 | 2.56
O=C(Nc1ccccn1)c1ccc2c(=O)n3c(nc2c1)CCCCC3 | -47.2
COc1ccc(CCN2CC(C(=O)NCCCn3nc(C)cc3C)CCC2=O)cc1 (centres unmarked) | -23.3
CC1CCCN(S(=O)(=O)c2ccc(CN3C(=O)c4cccnc4C3=O)cc2)C1 (centres unmarked) | -58
O=C(/C=C/c1ccccc1)N(Cc1cccs1)C1CCS(=O)(=O)C1 (centres unmarked) | -30.3
CCN(Cc1ccc(OC)c(COC)c1)CC1CCCN(CCc2cccc(OC)c2)C1 (centres unmarked) | -26.3
OCC1(CCc2ccccc2)CCN(Cc2cc(Cl)ccc2O)CC1 | -49.5
CC(C)C(c1nnnn1Cc1ccco1)N1CCN(C2CCCC2)CC1.Cl (centres unmarked) | -3.68
COC(=O)c1cc(OC)c(OC)cc1NC(=O)Cc1cccs1 | 0.709
O=C1CCCCCC1C1(O)C(=O)Nc2ccccc21 (centres unmarked) | -1.78
CCCCN(CCCC)CCNC(=O)c1cn(CC)c2ccc(S(=O)(=O)N(C)C3CCCCC3)cc2c1=O | -82.5
CCCOC(=O)c1ccc(Nc2nc(C)cc(=O)[nH]2)cc1 | 3.46
Cc1ccc(C(=O)NCCCNC(=O)c2ccco2)cc1C | 14.7
COc1ccc(OC)c(S(=O)(=O)N2CCN(c3ccccn3)CC2)c1 | -12.5
CN(C)S(=O)(=O)N1CCC(CO)(CCc2ccccc2)CC1 | -8.86
C=CCn1c(SCC(=O)Nc2ccc3c(c2)OCO3)nnc1-c1ccccc1 | -34.7
CCC(Oc1ccccc1)C(=O)Nc1cc(Cl)ccc1-n1cncn1 (centres unmarked) | -14.1
O=C(NNC(=O)c1ccc(Cl)c([N+](=O)[O-])c1)c1ccncc1 | 13.2
CC1(C)Cc2c(cnn2-c2ccc(F)cc2)C(NC(=O)C(C)(C)O)C1 (centres unmarked) | -0.859

SMILES | hERG current change (%, negative = inhibition) at 10uM [%]
O=C(CN1C(=O)NC(Cc2c[nH]c3ccccc23)C1=O)Nc1ccccc1Br (centres unmarked) | -15.4
CCN(CC)S(=O)(=O)c1ccc(Cl)c(C(=O)NC2CCN(Cc3ccccc3)CC2)c1.Cl | -28.8
CCC(C(=O)NC1CCCCCC1)n1nc(C)c2c(C)n(-c3ccccc3)nc2c1=O (centres unmarked) | -23.4
O=C(CO/N=C/c1ccc(OC(F)F)cc1)NC1CCCC1 | -49
C=CCN=C1N[C@@H](c2ccccc2)C(C(=O)OC)=C(C)N1CCOC | -13
CSc1cccc(N2CC(C(=O)NCCN3C(=O)S/C(=C\c4cccnc4)C3=O)CC2=O)c1 (centres unmarked) | -68.3
C/C(=N\NS(=O)(=O)c1cccc([N+](=O)[O-])c1)c1cc2ccccc2o1 | -2.61
CC1CCCN(CCC(=O)Nc2ccc(Br)cc2)C1.Cl (centres unmarked) | -57.6
Cc1ccc(N2C(=O)CSC2c2cccnc2)cc1F (centres unmarked) | 5.77
O=C(O)C(=O)O.c1ccc(COc2cccc(CN3CCCCC3)c2)cc1 | -19.2
CC(=O)NCCn1c(SCC(=O)Nc2ccc(C)cc2)nc2ccccc2c1=O | 5.81
CCOc1ccc(CNC(=S)NCc2ccc(OCC)cc2)cc1 | 15.2
Cc1occc1-c1nnc(SCC(=O)Nc2ccc3c(c2)OCO3)n1CC1CCCO1 (centres unmarked) | -2.13
CC(OC(=O)CCc1c[nH]c2ccccc12)C(=O)c1ccccc1 (centres unmarked) | -17.8
Cc1cccc(C(=O)Nc2ccccc2SCC(=O)Nc2ccc(C)c(Cl)c2)c1 | 28.5
COc1ccc(N2CCN(Cc3nnnn3C3CCCCC3)CC2)cc1 | 6.34
O=C(O)C(=O)O.OC(COCc1ccco1)CN1CCN(c2ccccc2)CC1 (centres unmarked) | -24.8
CC1CN(C(=O)CCNC(=O)c2ccc(Br)cc2)CC(C)O1 (centres unmarked) | -4.12
CC(=O)c1ccc(N2CCN(C(=O)c3n[nH]c4ccccc34)CC2)cc1 | -34.3
Nc1ccc(CCN2CCN(c3cccc(C(F)(F)F)c3)CC2)cc1 | -67.2
Cc1ccc(S(=O)(=O)N2CCN(S(=O)(=O)c3ccc4c(c3)OCCO4)CC2)cc1 | 8.43
CCOC(=O)C1=C(C)N(c2ccccc2)C(=O)/C1=C\c1cccs1 | 18.1
COc1ccc(C(=O)NCC(=O)N2CC=C(c3ccccc3)CC2)cc1OC | -37.9
